Compound activity as filed in PubChem BioAssay.
VDR inhibitor = vitamin D3 receptor (human) inhibition | VDR-SRC2-3 peptide fluorescence polarization, 2 h | Potency, µM, inactives show max response, negative = inhibition, actives largely listed as inhibitors | 0.93% of 400,000 active | AID 504847; further: potency means the concentration at half of the fitted maximal effect; on the % scale 0 is the no-effect control and ±100 the full control effect
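After 23 nl compound addition and a short centrifugation, plates sat for 2 hours at ambient temperature; polarization of fluorescence then indicated loss of VDR binding to peptide SRC2-3.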
FEN1 inh = inhibitors of human flap endonuclease 1 | Recombinant FEN1 flap cleavage, fluorescence, 15 min | Potency, µM (titrated, usually from 114 µM), inactives show at the highest dose activity change, negative = inhibition, usual class: inhibitors | 0.35% of 390,000 active; further: potency means the concentration at half of the fitted maximal effect; on the % scale 0 is the no-effect control and ±100 the full control effect; nearly all actives have a fitted effect of over 65% in size
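Quantitative HTS format: each compound was titrated, incubated with 10 nM nuclease for 15 min at room temperature, then challenged with flap substrate at 50 nM final. Signal change over 15 min gave concentration–effect curves.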
TCR act = T cell receptor activation; primary human leukocytes, anti-CD3, IL-2 HTRF, 48 h; Potency, µM (doses to about 9.22 µM), for inactives: at the top dose activation of IL-2 secretion, most hits filed as activators; 330,000 tested, under 10 active; further: % of control where 0% means no effect
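Readout: HTRF IL-2, Eu-cryptate/d2 antibody pair, 320nm excitation, 665nm emission. Stimulus: a-CD3 beads, no co-stimulation. Cells: primary human leukocytes. Exposure: 48 hr with compound.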
WRN helicase inh = inhibitors of human WRN helicase; WRN helicase unwinding, fluorescent forked duplex, kinetic; Potency, µM (top dose mostly 114 µM), for the others: at the highest dose activity change, negative = inhibition, hits mostly inhibitors; 0.46% of 360,000 active; AID 651768; further: potency means the concentration at half of the fitted maximal effect; on the % scale 0 is the no-effect control and ±100 the full control effect; nearly all actives have a fitted effect of over 55% in size
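Enzyme (20 nM final) and test compound sit together 15 min at room temperature before substrate addition. Substrate is a single-forked duplex oligonucleotide (100 nM) labelled with fluorophore and quencher, with 2 mM ATP; helicase unwinding raises red fluorescence, read kinetically.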
PI5P4K alpha inh = PI5P4K alpha (human) kinase inhibition; P48426; PI5P4Kalpha enzyme, ADP-Glo luminescence, 60 min; stronger effect = lower value; max response, %; 1.2% of 330,000 active; active means max response of -50% or lower; inconclusive means between -30% and -50%; inactive means -30% or higher; further: value at the top dose of about 77 µM; on the % scale 0 is the no-effect control and ±100 the full control effect
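Compounds were pin-transferred onto PI5P4Kalpha and substrate in HEPES pH 7.4 buffer with EGTA, CHAPS and 5% DMSO. ATP (5 microM final) started the reaction, which ran 60 minutes at room temperature before ADP-Glo detection.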
PLK1 PBD inh = inhibitors of human PLK1 polo-box domain binding. Plk1 PBD binding of FITC phosphopeptide, fluorescence polarization. Potency, µM, for the others: max response, negative = inhibition, most hits filed as inhibitors. 2.8% of 360,000 active; further: potency means the concentration at half of the fitted maximal effect; series mostly up to about 57 µM; on the % scale 0 is the no-effect control and ±100 the full control effect; nearly all actives have a fitted effect of over 65% in size
Target sequence (P53350 whole entry, looked up, the tested form may be a part): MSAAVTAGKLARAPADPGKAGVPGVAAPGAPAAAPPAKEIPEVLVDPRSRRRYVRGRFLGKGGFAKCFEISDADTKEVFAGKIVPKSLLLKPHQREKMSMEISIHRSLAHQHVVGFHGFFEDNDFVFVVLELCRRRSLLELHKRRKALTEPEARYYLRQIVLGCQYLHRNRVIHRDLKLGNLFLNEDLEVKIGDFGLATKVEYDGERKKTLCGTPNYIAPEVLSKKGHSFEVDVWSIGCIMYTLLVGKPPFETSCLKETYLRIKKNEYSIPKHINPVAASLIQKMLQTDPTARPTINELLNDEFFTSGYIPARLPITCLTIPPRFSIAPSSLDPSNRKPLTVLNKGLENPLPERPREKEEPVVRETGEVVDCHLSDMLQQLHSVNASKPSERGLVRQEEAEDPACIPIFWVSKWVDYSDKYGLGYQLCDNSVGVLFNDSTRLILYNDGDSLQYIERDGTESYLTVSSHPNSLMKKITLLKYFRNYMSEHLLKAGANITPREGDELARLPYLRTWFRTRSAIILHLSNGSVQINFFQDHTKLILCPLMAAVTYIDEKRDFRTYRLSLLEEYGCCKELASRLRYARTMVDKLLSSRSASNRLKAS
ADP-Glo interf = ADP-Glo luciferase interference, PI5P4K counter-screen; 1,100 tested, under 10 active; shares compounds with PI5P4K alpha inh; AID 743285; ADP-Glo detection counter-screen, luciferase luminescence, no enzyme; Potency, µM (series often up to 76.9 µM), for inactives: at the highest dose activity change, negative = inhibition, actives largely listed as inhibitors
TbPYK confirm = Trypanosoma brucei pyruvate kinase inhibition, cherry-pick confirmation; 67% of 890 active; recombinant TbPYK, Kinase-Glo ATP luminescence; Potency, µM (doses to about 76.9 µM), inactives show top-dose activity change, negative = inhibition, hits mostly inhibitors; AID 720569; shares compounds with PLK1 PBD inh; further: potency means the concentration at half of the fitted maximal effect; on the % scale 0 is the no-effect control and ±100 the full control effect; nearly all actives have a fitted effect of over 70% in size
TbPYK ADP-Glo = TbPYK inhibition, orthogonal confirmation; Potency, µM (top dose mostly 76.9 µM), inactives show at the top dose activity change, negative = inhibition, usual class: inhibitors; shares compounds with PLK1 PBD inh; 62% of 890 active; recombinant TbPYK, ADP-Glo luminescence, 60 min; further: potency means the concentration at half of the fitted maximal effect; on the % scale 0 is the no-effect control and ±100 the full control effect; nearly all actives have a fitted effect of over 75% in size
Starred values were filed as active, the others as inactive; ? = inconclusive; · = no result shown; [ ] = dose if it differs, or a comment. An excerpt weighted towards active compounds, which were near 3.7% of everything screened. Unless noted, the call rests on the fitted dose curve; in most records, active means well fitted curve in the direction sought with a large enough effect; inconclusive means small, poorly fitted or top-dose-only effect, or another doubt; inactive means no such curve, though single readings can be large; an effect the other way counts as inactive or inconclusive.

SMILES	VDR inhibitor	FEN1 inh	TCR act	WRN helicase inh	PI5P4K alpha inh	PLK1 PBD inh	ADP-Glo interf	TbPYK confirm	TbPYK ADP-Glo
CCOC(=O)c1ccc(NC(=O)c2noc3c2CCCC3)cc1	5.9%	-8.6%	·	·	·	·	·	·	·
CC(C)(C)c1cc(CCC(=O)N2CCCC2)cc(C(C)(C)C)c1O	33.9%	12.3%	-2.4%	10.2%	6.9	-24.4%	·	·	·
O=C(NCc1ccc2c(c1)OCO2)c1cc2ncc(Br)cn2n1	13.2%	7.4%	2.1%	?	-65.2*	-17.4%	-3.7%	·	·
COc1ccc(OC)c(C2CC(=O)N3CN(c4cccc(Cl)c4)CSC3=C2C#N)c1 (stereo unspecified)	50.1µM*	?	0.7%	0.3%	-77.5*	-8.2%	-11.0%	?	39.8µM*
CC(C)Sc1nc(N2CCOCC2)c2c(c1C#N)CC(C)(C)N(C)C2	?	0.8%	-1.3%	?	-52.5*	2.67µM*	1.1%	-10.8%	-6.5%
COc1ccc(Cl)c2sc(N3CCN(C(=O)c4ccco4)CC3)nc12	-3.2%	4.9%	0.6%	-0.7%	-4.0	-4.2%	·	·	·
COc1ccc(OC)c(C2CC(=O)N3CN(c4cccc(Cl)c4C)CSC3=C2C#N)c1 (stereo unspecified)	31.6µM*	-21.1%	6.2%	0.2%	-64.4*	?	-5.6%	15.8µM*	7.94µM*
CCC(=O)Nc1ccc(NC(=S)NC(=O)c2cc3ccccc3o2)cc1	?	-3.9%	0.3%[46.1 µM]	-9.9%	-17.7	?	·	·	·
O=C1C(=Cc2cccc(O)c2O)SC(=S)N1CCCN1CCOCC1	·	·	·	-31.1%[11.6 µM]	-71.4*	5.32µM*	·	4.47µM*	2.24µM*
CC(=O)c1ccc(NC(=O)c2cnn3ccccc23)cc1	6.9%	-4.8%	4.1%	4.6%	-76.1*	-1.5%	-8.4%	·	·
CC1=CC(=Nc2c(C)n(C)n(-c3ccccc3)c2=O)C=C(C)C1=O	-3.2%	13.4%	11.2%[46.1 µM]	-13.9%	-19.8	-5.4%	·	-26.0%	-6.6%
CCCCNC(=O)C1(C)CCC(=O)N1c1cc(C(C)(C)C)nn1C (stereo unspecified)	·	·	·	3.8%	4.4	-3.8%	2.2%	·	·
O=C(N/N=C/c1ccc(O)c(O)c1)c1ccc(-n2cnnn2)cc1	?	-24.0%	·	2.0%[11.6 µM]	-22.9	-8.2%	·	·	·
CCCCn1c(=O)[nH]c(=O)c2c1nc(-c1ccc(-c3ccccc3Br)o1)n2CC	-10.3%	-14.4%	14.1%	-16.6%	-52.5*	-18.7%	-1.5%	·	·
O=S(=O)(Nc1nc(-c2ccccc2)cs1)c1cc(Cl)ccc1Cl	-2.4%	-3.2%	-4.8%	-26.3%	-50.5*	?	-1.9%	·	·
O=C(COc1ccccc1)Nc1cccc(-c2ccc(N3CCOCC3)nn2)c1	9.8%	4.6%	-0.9%	-4.1%	-13.0	-1.3%	-14.3%	·	·
N#CC1=C2SCN(c3ccccc3)CN2C(=O)CC1c1cccs1 (stereo unspecified)	?	-8.1%	-2.3%	-32.7%	-72.7*	26.7µM*	-7.6%	2.82µM*	2.51µM*
Cc1noc(Cn2c(=O)c3cc4c(cc3n(CC(=O)Nc3ccc(C(C)C)cc3)c2=O)OCO4)n1	1.7%	-17.8%	·	·	·	·	·	·	·
C[C@@H](O)C#C[Si](C)(C)c1ccccc1	7.9%	·	·	·	·	·	·	·	·
O=C(Cn1cc(COc2ccc(Br)cc2[N+](=O)[O-])nn1)c1ccc(O)cc1	-29.0%	-0.1%	9.3%	-4.8%	-57.1*	26.7µM*	-8.1%	·	·
COc1ccccc1/C=C/C(=O)c1ccc(Cl)cc1	?	-14.1%	-1.0%	-6.7%[11.6 µM]	·	-11.6%	·	·	·
O=C(CSc1nc2ccccc2n1Cc1ccc(F)c(Cl)c1)N1CCN(c2ccc(F)cc2)CC1	3.1%	-5.6%	·	·	·	·	·	·	·
CC(C)(NC(=O)c1ccccc1)c1nc2ccccc2s1	?	-6.0%	-0.2%	-5.4%	-81.6*	11.9µM*	-4.2%	8.91µM*	10µM*
CCc1ccc(-c2nc(CS(=O)CC(=O)NCCc3ccc(Cl)cc3)c(C)o2)cc1 (stereo unspecified)	4.7%	-0.1%	·	·	·	·	·	·	·
CC[N+]1(CC(=O)c2ccc(Cl)cc2)CCCCC1	·	-2.7%	·	·	·	·	·	·	·
O=S(=O)(c1ccccc1)N1CCC2(CCCN(c3cccc(-c4ccccc4)c3)C2)CC1	-19.2%	·	·	·	·	·	·	·	·
CC(=O)N(O)C/C=C/c1cccc(Oc2ccccc2)c1	-2.5%	·	·	·	·	·	·	·	·
Cc1ccc2cc(CCl)c(Cl)nc2c1	9.1%	-1.6%	-1.6%	-3.8%	-79.2*	-18.1%	-0.5%	·	·
COC(=O)c1ccc2nc(-c3ccco3)c(Cc3ccc(OC)cc3C)n2c1	·	·	·	-34.5%	-80.4*	26.7µM*	0.7%	7.08µM*	7.94µM*
